Among the data in PubChem BioAssay are composite z-score and z-score values, retold here.

The nature of test [1]: binders of probe aFSTL3 on microarray, primary screen, stem cell growth factor project, biochemical, small-molecule microarray, fluorescence 635/667 (AID 1064).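 Also: measures binding of the biotinylated anti-FSTL3 antibody to printed compounds.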 To be noted: higher = more signal.
A short description of test [2]: binders from COS7 lysate, DM2A8 probe, primary screen, torsin A project, cell lysate, small-molecule microarray, fluorescence 635/667 (AID 1065). As to conditions: higher = more signal, COS7 lysate expressing mutant human TOR1A.
Test [3] in a line: binders of probe aFGF2 on microarray, primary screen, stem cell growth factor project, biochemical, small-molecule microarray, fluorescence 635/667 (AID 1067).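 Also: measures binding of biotinylated aFGF2 protein to printed compounds on slides; z-score merges feature fluorescence and signal-to-noise across triplicate slides.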 As to conditions: higher = more signal.
Test [4] is described as follows: binders of probe aFGF10 on microarray, primary screen, stem cell growth factor project, biochemical, small-molecule microarray, fluorescence 635/667 (AID 1071).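 Also: score merges 667 nm spot intensity and signal to noise from triplicate slides.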 As to conditions: higher = more signal.
Test [5] has as its target Neurogenic locus notch homolog protein 2 (Homo sapiens) (UniProt Q04721). The test can be described thus: Notch2 binders on small-molecule microarrays, primary screen, biochemical, small-molecule microarray, 635 nm fluorescence, stem cell growth factors (AID 1073). To be noted: Notch2 binding, higher = more signal.
In test [6] the target is Pro-neuregulin-1, membrane-bound isoform (Homo sapiens) (UniProt Q02297). The test can be described thus: NRG1 binders on small-molecule microarrays, primary screen, psychiatric disease protein project, biochemical, small-molecule microarray, fluorescence 635/667 (AID 1075).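 Also: score combines 667 nm spot fluorescence with signal to noise.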 As to conditions: NRG1 binding, 635 nm fluorescence, higher = more signal.
The subject of test [7] is Neuregulin-1 EGF-like domain. The test can be described thus: binders of neuregulin-1 EGF-like domain, primary screen, biochemical, small-molecule microarray, 635 nm fluorescence (AID 1081).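 Also: binding of the protein to compounds printed on small-molecule microarray slides.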 To be noted: small-molecule microarray binding, higher = more signal.
Test [8] in a line: FRG1 promoter luciferase signal modulators, primary screen, FRG1 inhibition for FSHD, cell-based, C2C12 myotubes, firefly/Renilla luciferase, luminescence (AID 1084). As to conditions: higher = more signal, called active from +8 up or from −8 down.
A short description of test [9]: binders of probe aFST on microarray, primary screen, stem cell growth factor project, biochemical, small-molecule microarray, fluorescence 635/667 (AID 1086).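 Also: score merges 667 nm fluorescence with signal-to-noise of each printed compound spot.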 To be noted: higher = more signal.
A short description of test [10]: binders of probe aHhip on microarray, primary screen, stem cell growth factor project, biochemical, small-molecule microarray, fluorescence 635/667 (AID 1087).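 Also: score merges spot fluorescence at 667nm with spot signal to noise ratio.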 As to conditions: higher = more signal.
Test [11] deals with PRMT1 (protein arginine N-methyltransferase 1). The test can be described thus: PRMT1 binders on small-molecule microarrays, primary screen, biochemical, small-molecule microarray, 635 nm fluorescence (AID 1088).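 Also: binding of Prmt1 protein to compounds spotted on small-molecule microarray slides.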 As to conditions: small-molecule microarray binding, higher = more signal.
The nature of test [12]: yeast growth modulation, basal conditions, primary screen, YJM789 clinical isolate, OD600, 24 h (AID 1089).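 Also: growth of clinical yeast isolate S. cerevisiae YJM 789 seeded 1000 cells per well; test concentration not given here.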 To be noted: S. cerevisiae YJM789 growth, higher = more signal, called active from +8 up or from −8 down.
Test [13] is described as follows: fission yeast growth modulation, primary screen, strain 972, OD600, 24 h, no modulator (AID 1090).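 Also: basal condition with compound alone and no growth modifier present; test concentration not given here.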 As to conditions: S. pombe 972 growth, higher = more signal, called active from +8 up or from −8 down.
A short description of test [14]: S. cerevisiae growth modulation with rapamycin, primary screen, strain BY4716, OD600, 96 h (AID 1091). Also: test concentration not given here. As to conditions: higher = more signal, called active from +8 up or from −8 down.
In test [15] the target is Torsin-1A-interacting protein 2 (Homo sapiens) (UniProt Q8NFQ8). The test can be described thus: LULL1 binders on small-molecule microarray, primary screen, cell lysate, human LULL1 lysate, 635/667 nm fluorescence (AID 1092).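 Also: probe is lysate of COS7 cells overexpressing human LULL1; score merges per-feature 667 nm fluorescence with signal-to-noise.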 As to conditions: hLULL1 lysate binding, 635 nm fluorescence, higher = more signal.
A short description of test [16]: E. coli growth modulation, two-sided OD650, primary screen, E. coli filamentation project, strain DRC41, 24 h (AID 1093).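 Also: MC1000 strain lacking acrAB efflux and sulA so SOS filamentation is blocked; test concentration not given here.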 To be noted: OD650, 24 h, higher = more signal, called active from +8 up or from −8 down.
The nature of test [17]: small-molecule microarray binders of probe aLefty2, primary screen, biochemical, biotinylated probe, 635/667 nm fluorescence (AID 1094).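 Also: score merges spot fluorescence near 667 nm with spot signal-to-noise ratio.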 To be noted: higher = more signal.
Test [18] relates to Noggin (protein binding on small-molecule microarray). The test can be described thus: Noggin binders on small-molecule microarray, primary screen, biochemical, 635/667 nm fluorescence (AID 1095).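 Also: score merges 667 nm feature fluorescence with signal to noise over triplicate slides.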 To be noted: 635 nm fluorescence, higher = more signal.
Test [19] concerns the target Neurogenic locus notch homolog protein 3 (Homo sapiens) (UniProt Q9UM47). The test can be described thus: NOTCH3 binders on small-molecule microarray, primary screen, biochemical, 635/667 nm fluorescence (AID 1096). As to conditions: NOTCH3 binding, 635 nm fluorescence, higher = more signal.
Test [20] can be described thus: small-molecule microarray binders of probe aEGFR, primary screen, biochemical, biotinylated probe, 635/667 nm fluorescence (AID 1097).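 Also: probe is a biotinylated anti-EGFR antibody binding compounds printed on slides; score combines fluorescence near 667 nm and signal to noise of each spot.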 To be noted: higher = more signal.

Calls of active or inactive are those of the source.

Torsin-1A-interacting protein 2 (Homo sapiens), sequence (Q8NFQ8 whole entry, looked up): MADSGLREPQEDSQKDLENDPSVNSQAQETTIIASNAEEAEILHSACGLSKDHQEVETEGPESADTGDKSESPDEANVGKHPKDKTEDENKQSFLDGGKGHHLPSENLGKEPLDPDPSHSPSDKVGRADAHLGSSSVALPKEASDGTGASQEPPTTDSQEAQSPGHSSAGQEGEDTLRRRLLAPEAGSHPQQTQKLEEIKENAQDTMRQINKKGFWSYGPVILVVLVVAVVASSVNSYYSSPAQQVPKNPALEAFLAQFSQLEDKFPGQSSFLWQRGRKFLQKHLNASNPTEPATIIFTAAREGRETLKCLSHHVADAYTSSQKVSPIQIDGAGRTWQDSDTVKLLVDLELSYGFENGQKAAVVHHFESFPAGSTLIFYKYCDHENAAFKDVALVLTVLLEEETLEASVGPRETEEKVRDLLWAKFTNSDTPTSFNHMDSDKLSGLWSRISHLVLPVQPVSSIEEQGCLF
Neurogenic locus notch homolog protein 2 (Homo sapiens), sequence (Q04721 whole entry, looked up, canonical isoform): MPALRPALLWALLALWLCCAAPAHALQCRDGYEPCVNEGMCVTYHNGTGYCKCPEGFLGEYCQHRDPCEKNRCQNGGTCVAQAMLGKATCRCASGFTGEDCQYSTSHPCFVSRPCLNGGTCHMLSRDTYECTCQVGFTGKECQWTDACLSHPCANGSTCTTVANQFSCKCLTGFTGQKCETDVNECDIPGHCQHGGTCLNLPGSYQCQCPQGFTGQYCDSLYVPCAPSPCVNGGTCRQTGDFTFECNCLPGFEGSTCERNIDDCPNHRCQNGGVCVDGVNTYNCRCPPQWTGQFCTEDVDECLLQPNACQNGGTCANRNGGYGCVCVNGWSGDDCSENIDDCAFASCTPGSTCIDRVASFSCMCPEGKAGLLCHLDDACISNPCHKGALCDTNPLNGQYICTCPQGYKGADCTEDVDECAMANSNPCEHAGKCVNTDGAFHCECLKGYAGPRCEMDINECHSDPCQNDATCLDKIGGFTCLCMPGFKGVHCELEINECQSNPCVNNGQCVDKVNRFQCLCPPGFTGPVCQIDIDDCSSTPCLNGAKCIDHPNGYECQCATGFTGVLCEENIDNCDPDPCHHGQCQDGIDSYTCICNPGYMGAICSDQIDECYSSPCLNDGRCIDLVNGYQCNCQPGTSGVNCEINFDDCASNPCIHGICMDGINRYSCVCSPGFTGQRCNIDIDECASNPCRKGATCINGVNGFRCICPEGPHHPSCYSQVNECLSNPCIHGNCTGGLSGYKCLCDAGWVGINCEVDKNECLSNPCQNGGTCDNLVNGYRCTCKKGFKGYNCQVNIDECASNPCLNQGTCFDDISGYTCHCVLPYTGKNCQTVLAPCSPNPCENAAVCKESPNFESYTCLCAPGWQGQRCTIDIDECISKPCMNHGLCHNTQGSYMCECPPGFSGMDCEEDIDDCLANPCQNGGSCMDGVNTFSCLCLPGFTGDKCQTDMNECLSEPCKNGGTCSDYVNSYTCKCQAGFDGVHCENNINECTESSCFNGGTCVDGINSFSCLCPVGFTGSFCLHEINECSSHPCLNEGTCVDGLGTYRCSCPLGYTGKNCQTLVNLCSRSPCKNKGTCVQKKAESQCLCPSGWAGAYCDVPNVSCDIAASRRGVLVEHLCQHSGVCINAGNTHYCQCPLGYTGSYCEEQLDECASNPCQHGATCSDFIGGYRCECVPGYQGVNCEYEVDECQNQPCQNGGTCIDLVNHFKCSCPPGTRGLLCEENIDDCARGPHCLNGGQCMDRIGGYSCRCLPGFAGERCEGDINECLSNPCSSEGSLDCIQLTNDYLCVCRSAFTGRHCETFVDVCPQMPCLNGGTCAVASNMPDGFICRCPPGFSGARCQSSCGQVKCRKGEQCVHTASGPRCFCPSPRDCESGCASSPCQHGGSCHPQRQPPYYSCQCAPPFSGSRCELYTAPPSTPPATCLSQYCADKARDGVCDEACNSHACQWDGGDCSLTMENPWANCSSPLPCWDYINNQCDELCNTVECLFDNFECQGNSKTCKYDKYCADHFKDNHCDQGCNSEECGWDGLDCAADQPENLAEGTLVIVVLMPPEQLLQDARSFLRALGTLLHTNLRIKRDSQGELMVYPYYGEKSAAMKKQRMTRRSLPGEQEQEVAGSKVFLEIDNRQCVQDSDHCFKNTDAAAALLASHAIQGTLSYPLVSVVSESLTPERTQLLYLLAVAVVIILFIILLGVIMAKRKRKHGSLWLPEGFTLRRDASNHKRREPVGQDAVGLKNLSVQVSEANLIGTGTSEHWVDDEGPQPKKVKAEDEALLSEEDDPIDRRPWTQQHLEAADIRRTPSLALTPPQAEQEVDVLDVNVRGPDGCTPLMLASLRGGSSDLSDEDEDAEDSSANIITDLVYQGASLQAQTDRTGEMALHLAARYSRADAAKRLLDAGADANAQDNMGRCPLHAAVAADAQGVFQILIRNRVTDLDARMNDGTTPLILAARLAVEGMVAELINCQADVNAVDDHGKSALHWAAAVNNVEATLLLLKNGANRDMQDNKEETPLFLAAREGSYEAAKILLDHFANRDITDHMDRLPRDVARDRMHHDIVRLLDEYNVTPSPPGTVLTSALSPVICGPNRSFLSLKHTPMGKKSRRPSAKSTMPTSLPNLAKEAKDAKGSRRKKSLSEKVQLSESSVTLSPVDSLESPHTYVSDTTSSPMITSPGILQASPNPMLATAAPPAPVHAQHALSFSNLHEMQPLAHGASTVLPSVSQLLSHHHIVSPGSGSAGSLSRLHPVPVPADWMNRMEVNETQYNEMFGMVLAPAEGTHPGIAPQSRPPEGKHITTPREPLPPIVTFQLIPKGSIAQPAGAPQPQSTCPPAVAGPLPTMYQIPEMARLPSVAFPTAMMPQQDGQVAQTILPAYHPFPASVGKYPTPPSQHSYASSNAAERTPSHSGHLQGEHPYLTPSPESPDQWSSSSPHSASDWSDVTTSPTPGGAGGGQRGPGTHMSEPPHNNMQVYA
Pro-neuregulin-1, membrane-bound isoform (Homo sapiens), sequence (Q02297 whole entry, looked up, the tested form may be a part, canonical isoform): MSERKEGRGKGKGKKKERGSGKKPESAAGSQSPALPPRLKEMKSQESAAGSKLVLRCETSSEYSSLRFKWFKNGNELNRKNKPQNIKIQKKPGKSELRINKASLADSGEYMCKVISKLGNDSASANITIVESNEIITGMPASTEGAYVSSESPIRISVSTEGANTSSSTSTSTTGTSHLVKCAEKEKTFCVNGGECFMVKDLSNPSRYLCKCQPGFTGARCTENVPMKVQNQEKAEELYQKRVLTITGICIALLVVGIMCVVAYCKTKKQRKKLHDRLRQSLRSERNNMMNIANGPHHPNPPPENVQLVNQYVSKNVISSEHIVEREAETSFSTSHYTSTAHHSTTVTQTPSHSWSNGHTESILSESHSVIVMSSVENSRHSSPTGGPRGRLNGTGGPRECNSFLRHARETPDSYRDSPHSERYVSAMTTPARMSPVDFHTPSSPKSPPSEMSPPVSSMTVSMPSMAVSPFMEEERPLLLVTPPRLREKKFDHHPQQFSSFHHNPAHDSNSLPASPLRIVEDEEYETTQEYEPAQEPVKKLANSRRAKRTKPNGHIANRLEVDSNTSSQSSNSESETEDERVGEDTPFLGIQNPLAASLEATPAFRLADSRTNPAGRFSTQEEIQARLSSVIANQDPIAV

In the case of `CC(C)NC(=O)[C@@]1(C)c2ccccc2C(=O)N(Cc2cc(C(F)(F)F)cc(C(F)(F)F)c2)[C@H]1c1ccc(CO)cc1`, the composite z-score was 0.43 in test [1]; -1.42 in test [2]; -0.128 in test [3]; -0.477 in [4]; -0.753 in test [5]; 0.353 in [6]. Besides, the composite z-score in test [7] is 1.27; in test [9], -0.213; in test [10], -0.374; in test [11], 1.4; in test [15], 3; in test [17], -0.239. In addition, the composite z-score in [18] was -0.729; in test [19], -0.301; in [20], -0.295. In addition, the z-score in test [8] was -1.38 (inactive); in test [12] it was 0.49 (inactive); in test [13], 0.155 (inactive); in test [14], -0.0902 (inactive); in test [16], -0.0192 (inactive).
For the compound `C[C@H]1C2[C@H](Cc3ccccc3)NC(=O)[C@]23C(=O)N[C@H](Cc2ccccc2)C(=O)N2CCC[C@H]2C(=O)NC/C=C\C/C=C/C3[C@@H]2O[C@]12C` (stereo not given in full), the composite z-score is -0.4 in test [1]; -0.217 in test [2]; -0.0439 in [3]; 0.293 in test [4]; 0.451 in test [5]; 0.455 in test [6]. Further, the composite z-score in test [7] is -0.473; in test [9], 0.0114; in test [10] it was -0.236; in test [11] it was 0.178; in [15], 0.392; in [17] it was -0.175. Besides, the composite z-score in [18] was 0.177; in test [19], 0.492; in [20], -0.13. The z-score in test [8] is 1.59 (inactive); in test [12], -0.662 (inactive); in [13], -1.06 (inactive); in test [14], -1.19 (inactive); in test [16], 0.132 (inactive).
On to `COC(=O)[C@@]1(Cc2ccc(F)cc2)[C@H]2c3cc(C(=O)N4CCCC4)n(Cc4ccc(S(C)(=O)=O)cc4)c3C[C@H]2CN1C(=O)c1ccccc1`, for which the composite z-score in [1] was 0.635; in [2] it was -0.266; in [3], 0.29; in test [4], 0.983; in test [5], 1.55; in test [6], 1.88. For the same compound, the composite z-score in test [7] is 0.859; in test [9], 2.09; in [10], -0.0169; in test [11], -0.0384; in test [15] it was 3.29; in [17] it was 0.267. For the same compound, the results for the composite z-score in [18], in [19] and in test [20] were -0.771, 1.02 and 0.123, respectively. For the same compound, the z-score was -0.205 (inactive) in test [8]; -0.13 (inactive) in test [12]; 0.365 (inactive) in test [13]; 1.48 (inactive) in test [14]; -1.02 (inactive) in test [16].
For `O=C1c2ccccc2[C@](Cc2ccccc2I)(C(=O)NCCN2CCOCC2)[C@H](c2ccc(CO)cc2)N1Cc1ccccc1Cl`, the composite z-score in test [1] came to 0.118; in test [2], 0.469; in test [3], 0.07; in [4], 0.915; in test [5], 1.13; in [6], 1.24. Besides, the composite z-score was 1.29 in [7]; 0.511 in test [9]; 0.0274 in [10]; 1.55 in test [11]; 2.45 in test [15]; 0.225 in [17]. The composite z-score in [18] came out at 0.72; in test [19] it was 1.12; in [20], 0.0523. For the same compound, the z-score in test [8] is -1.96 (inactive); in test [12], -0.747 (inactive); in [13] it was -0.0063 (inactive); in test [14], -1.04 (inactive); in test [16] it was -0.116 (inactive).
As for `COCCOC(=O)N1C(=O)[C@@]2(c3cc(C#CC4(O)CCCCCC4)ccc31)[C@H](c1ccccc1OCCO)N1[C@H](c3ccccc3)[C@H](c3ccccc3)OC(=O)[C@H]1[C@@H]2C(=O)N1CCN(c2ncccn2)CC1`, the composite z-score was -0.383 in test [1]; 0.604 in [2]; -0.0425 in test [3]; 0.801 in [4]; 1.08 in test [5]; 1.15 in test [6]. Further, the composite z-score in test [7] was 1.26; in [9] it was 0.484; in test [10], -0.134; in test [11], 1.55; in test [15], 2.73; in test [17] it was 0.028. The composite z-score was 0.574 in test [18], 0.959 in [19] and 0.219 in test [20]. The z-score was -0.422 (inactive) in [8]; 2.46 (inactive) in [12]; 1.5 (inactive) in [13]; 6.01 (inactive) in [14]; 1.02 (inactive) in test [16].
